This is an account of results in PubChem BioAssay (NCATS).

Assay [1] is described as follows: Cell Viability - HepG2 (AID 433; calls by dose curve;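 also: potency is read from the fitted curve at half-maximal effect; cells exposed to compound for 40 hours; potency for ATP loss meaning cytotoxicity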). The settings on record: qHTS. Put shortly: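 HepG2 hepatocellular carcinoma cells (1500/well) were treated with compounds for 40 h at 37 °C in complete medium; intracellular ATP was read by CellTiter-Glo luminescence. Data were normalized to DMSO and 100 uM tamoxifen, and AC50 came from Hill fits.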
In general terms: Quantitative high-throughput screening tests each substance at several concentrations.

Assay [2] in a line: Cell Viability - SH-SY5Y (AID 544).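 Also: cells exposed to compound for 40 hours; nearly all actives have a fitted effect of over 55% in size.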 Conditions: SH-SY5Y neuroblastoma cell viability; viability change, negative = cytotoxic: at 92.2 µM (top of the series). Summed up: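 Cytotoxicity measured via ATP-dependent luciferase luminescence (CellTiter-Glo) following 40 h, 37 °C exposure of 1500 SH-SY5Y cells per well. Concentration-response data were fitted with the standard Hill equation to give AC50.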

Assay [3] in a line: Cell Viability - Mesenchymal (AID 546).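 Also: cells exposed to compound for 40 hours before reading.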 Conditions: mesenchymal cells viability, qHTS; series mostly up to 91.7 µM. Summed up: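 In this qHTS cytotoxicity format, glomerulus-derived human mesenchymal kidney cells received compound for 40 hr, then luciferase-based ATP quantitation. Concentration-response data were fitted with the Hill equation.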
Assay [4] in a line: Cellular Toxicity (caspase-3) HUV-EC-C (AID 656). The settings on record: HUV-EC-C cells, caspase-3 activation (apoptosis), vehicle = 0, 100 µM tamoxifen = 100%; series mostly up to 92.2 µM. Summed up:
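HUV-EC-C endothelial cells, 1000/well, were pre-incubated 5 hr at 37°C, then exposed to compounds for 16 hr at 37°C. Caspase-Glo 3/7 luminescence was read after 20 min at room temperature. AC50 came from Hill fits, normalized to DMSO and 100 uM tamoxifen.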

Assay [5] in a line: Cellular Toxicity (caspase-3) Mesangial (AID 660).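 Also: combined caspase 3 and 7 activity read by Caspase-Glo luminescence; cells exposed to compound for 16 h before the caspase read.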 The settings on record: mesangial cells, normalized: DMSO 0%, 100 µM tamoxifen 100%; series mostly up to 91.7 µM. Summed up:
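Caspase 3/7 activation measured by Caspase-Glo 3/7 luminescence (20 min, room temperature) following 16 h exposure of mesangial cells (1000/well); AC50 from Hill-equation fit, normalized to DMSO and 100 uM tamoxifen.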

A short description of assay [6]: Cellular Toxicity (caspase-3) SK-N-SH (AID 661).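 Also: 0% = DMSO basal and 100% = 10 µM staurosporine.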 Conditions: SK-N-SH caspase-3 activation, qHTS; series mostly up to 91.7 µM. Summed up: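 Caspase 3/7 activation was read by luminogenic substrate cleavage after 16 hour treatment of SK-N-SH cells. Signal was scaled between DMSO and 10 uM staurosporine, and concentration-response data were fitted with the Hill equation for AC50.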

A short description of assay [7]: Cellular Toxicity (caspase-3) Hek293 (AID 664).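 Also: cells exposed to compound for 16 h at 37 °C before readout.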 The settings on record: HEK293 caspase-3 activation, DMSO = 0%, 100 µM tamoxifen = 100%; at 92.2 µM (top of the series). Summed up: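 Concentration-response qHTS: caspase 3/7 activation measured by luminescent aminoluciferin substrate cleavage after 16 h compound exposure of Hek 293 cells. AC50 from Hill equation, with DMSO as basal and 100 uM tamoxifen as 100%.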

The nature of assay [8]: Cellular Toxicity (caspase-3) NIH 3T3 (AID 666).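 Also: caspase signal read after 16 h compound exposure.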 Conditions: NIH 3T3 caspase-3 activation, apoptosis/toxicity; series mostly up to 92.2 µM. Summed up: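 Caspase-Glo 3/7 luminescence reported caspase activation in 1000 NIH 3T3 cells/well after 16 h compound exposure at 37 C. DMSO set basal and 100 uM tamoxifen set 100% stimulation; concentration-response modeled with the Hill equation for AC50.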

Assay [9] in a line: Cell Viability - LYMP2-023 (AID 975).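 Also: cellular ATP measured by luciferase luminescence as viability proxy; cells exposed to compound for 24 hours at 37 °C; plate controls were DMSO only for no effect and 92 µM tetraoctylammonium bromide control for full effect; nearly all actives have a fitted effect of over 55% in size.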 The settings on record: LYMP2-023 lymphoblastoid cell viability; series mostly up to 92.2 µM. Summed up:
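Intracellular ATP, read by CellTiter-Glo luminescence, reports viability after 24 hr compound exposure at 37 C. 2500 lymphoblastoid cells/well (LYMP2-023) seeded 5 hr beforehand; Hill fits give AC50; positive control tetraoctylammonium bromide.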

Assay [10] can be described thus: Cell Viability - LYMP2-014 (AID 983).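 Also: plate controls were DMSO only for no effect and 92 µM tetraoctylammonium bromide for full effect; nearly all actives have a fitted effect of over 50% in size.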 The settings on record: LYMP2-014 lymphoblastoid cells, viability qHTS; series mostly up to 92.2 µM. Summed up:
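Intracellular ATP loss, read by luciferase luminescence, measures acute cytotoxicity after 24 h compound exposure of lymphoblastoid LYMP2-014 cells (2500/well, 37 C). Concentration-response data fitted to the Hill equation for AC50.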

Assay [11] is described as follows: Cell Viability - LYMP2-026 (AID 989). Also: % is scaled to controls: 0 for no effect and ±100 for the full control effect; nearly all actives have a fitted effect of over 50% in size. The settings on record: LYMP2-026 lymphoblastoid cell viability, qHTS; series mostly up to 92.2 µM. Summed up: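 Cytotoxicity read as ATP-dependent luminescence (CellTiter-Glo, 30 min room temperature) after 24 h compound treatment at 37 C. LYMP2-026 lymphoblastoid line seeded at 2500 cells/well; AC50 derived by standard Hill equation.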

Assay [12] has as its target Peroxisome proliferator-activated receptor delta (Homo sapiens) (UniProt Q03181). In words: qHTS assay for small molecule agonists of peroxisome proliferator-activated receptor delta signaling (AID 588534; calls by dose curve;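 also: 0% = DMSO basal wells and 100% = positive control agonist at 10 µM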). Conditions: HEK293T PPARdelta-UAS-bla, beta-lactamase ratio, 18 h; series mostly up to 76.7 µM. Summed up:
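Agonist-mode beta-lactamase reporter readout (CCF4 dye, 2 h at RT) after 18 h at 37 °C exposure to a titration; Hill-equation fitting gave EC50 and maximal response.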

Assay [13] deals with Vitamin D3 receptor (Homo sapiens) (UniProt P11473). In words: qHTS assay for small molecule antagonists of vitamin D receptor signaling (AID 588541; calls by dose curve;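 also: receptor activated by calcitriol during compound treatment; % is scaled to controls: 0 for no effect and ±100 for the full control effect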). Conditions: HEK293T VDR-UAS-bla, beta-lactamase ratio, antagonist mode; series mostly up to 76.7 µM. Put shortly:
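VDR-UAS-bla HEK293T cells (2000/well, 2% charcoal-stripped FBS) were treated with titrated compounds plus 1-alpha,25-dihydroxyvitamin D3 (50 nM or 3 nM final) for 16 h at 37 C. CCF4 beta-lactamase fluorescence was read; Hill fits gave IC50.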

For assay [14] the target is unchanged. In words: qHTS assay for small molecule agonists of vitamin D receptor signaling (AID 588543; calls by dose curve;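 also: 0% = DMSO basal and 100% = reference agonist control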). The settings on record: HEK293T VDR-UAS-bla, beta-lactamase ratio, 16 h; series mostly up to 76.8 µM. Put shortly:
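GeneBLAzer VDR-UAS-bla HEK293T cells in 2% charcoal-stripped FBS medium were dosed with compound titrations for 16 h at 37 °C; CCF4 β-lactamase readout (405 nm ex, 460/530 nm em). EC50 and efficacy from Hill fits, normalized to 50 nM calcitriol (100%) and DMSO (0%).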

In assay [15] the target is Voltage-gated inwardly rectifying potassium channel KCNH2 (Homo sapiens) (UniProt Q12809). In words: qHTS Assay for Small Molecule Inhibitors of the Human hERG Channel Activity (AID 588834).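 Also: top concentration of the series differs between compounds; % is scaled to controls: 0 for no effect and ±100 for the full control effect; lower thallium flux fluorescence means stronger hERG block; nearly all actives have a fitted effect of over 50% in size.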 The settings on record: U2OS BacMam hERG, FluxOR thallium flux fluorescence; series mostly up to 92.2 µM. Summed up:
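In hERG-transduced U2OS cells, dye-loaded for 1 hr at room temperature in dark, test compounds incubated 10 min at 37 °C before thallium stimulation. AC50 values derived by Hill modelling of concentration-response.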

The nature of assay [16]: qHTS assay for small molecule activators of the p53 signaling pathway (AID 651743; active = well fitted activation curve with a large enough effect in the signal ratio, not every such curve was filed as active; the % refers to the signal ratio; also: % of control where 0% means no effect). Conditions: HCT-116 p53RE-bla, beta-lactamase FRET ratio, 16 h; activation: hits give high values. Put shortly:
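Agonist-mode quantitative HTS in HCT-116 cells carrying a p53-response-element beta-lactamase reporter; 16 h compound treatment at 37 C, then FRET substrate loading for 2 h at room temperature and fluorescence read.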

The nature of assay [17]: qHTS assay for small molecule disruptors of the mitochondrial membrane potential - 1 hr assay (AID 651754; calls by dose curve; also: nearly all actives have a fitted effect of over 35% in size; also: potency is read from the fitted curve at half-maximal effect). The settings on record: series mostly up to 92.2 µM. Put shortly:
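Mitochondrial potential in living HepG2 cells after 1 hr compound treatment at 37C was read with Mito-MPS dye added for a further 30 min. Red aggregate and green monomer fluorescence were measured; loss of potential leaves dye as cytoplasmic monomers.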

A short description of assay [18]: Cellular Toxicity (caspase-3) HepG2 (AID 654).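 Also: cells exposed to compound for 16 hours before reading; 0% = DMSO alone and 100% = caspase signal from 100 µM tamoxifen.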 The settings on record: HepG2 caspase-3 activation, luminescence, 0% = DMSO only, 100% = tamoxifen; series mostly up to 92.2 µM. Summed up: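 Caspase 3/7 activation is measured as a luminescence increase (aminoluciferin substrate) after 16 h compound exposure of human hepatocarcinoma HepG2 cells. AC50 values are Hill fits, scaled between DMSO baseline and 100 uM tamoxifen stimulation.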

The target in assay [19] is Nuclear receptor ROR-gamma (Homo sapiens) (UniProt P51449). In words: qHTS assay for small molecule antagonists of the retinoid-related orphan receptor gamma (ROR-gamma) signaling pathway (AID 651802).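 Also: CHO cells with doxycycline-induced ROR-gamma expression; luciferase reporter luminescence driven by ROR response element; % is scaled to controls: 0 for no effect and ±100 for the full control effect; nearly all actives have a fitted effect of over 60% in size.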 Conditions: ROR-gamma antagonist cell reporter assay; series mostly up to 92.2 µM. Put shortly: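 Luminescence (One-Glo, 30 min RT) measured 16 h after compound addition and doxycycline induction at 37C. Reporter: RORE-luciferase under TET-inducible ROR-gamma in CHO cells.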

The nature of assay [20]: qHTS assay for small molecule agonists of the antioxidant response element (ARE) signaling pathway measured by Nrf2-dependant transcriptional activity - cell viability counter screen (AID 720653; active = well fitted curve in the direction sought with a large enough effect in the repeat runs; an effect the other way counts as inactive or inconclusive; also: % is scaled to controls: 0 for no effect and ±100 for the full control effect). The settings on record: ARE-bla HepG2 viability, CellTiter-Glo ATP luminescence, 16 h; hits give low values. Summed up: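 ARE-bla HepG2 cells (2,000/well) rested 5 hrs at 37C/5% CO2, then exposed to compounds in DMSO for 16 hrs. Viability was read in the same wells as intracellular ATP by luminescence, 30 min at room temperature after reagent addition.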

Values joined by “and” are separate entries in the source; they are usually repeats but may differ in a detail not shown here. Equal values may be shown once. Unmarked numbers belong to inactive results. Records with an inconclusive call do not appear. Active and inactive are the calls of the source. Unless noted, calls follow the shape of the dose curve; as a rule, active = well fitted curve in the direction sought with a large enough effect; inconclusive = small, poorly fitted or top-dose-only effect, or another doubt; inactive = no such curve, though single readings can be large; an effect the other way counts as inactive or inconclusive.

Sequence of Peroxisome proliferator-activated receptor delta (Homo sapiens) (Q03181 whole entry, looked up): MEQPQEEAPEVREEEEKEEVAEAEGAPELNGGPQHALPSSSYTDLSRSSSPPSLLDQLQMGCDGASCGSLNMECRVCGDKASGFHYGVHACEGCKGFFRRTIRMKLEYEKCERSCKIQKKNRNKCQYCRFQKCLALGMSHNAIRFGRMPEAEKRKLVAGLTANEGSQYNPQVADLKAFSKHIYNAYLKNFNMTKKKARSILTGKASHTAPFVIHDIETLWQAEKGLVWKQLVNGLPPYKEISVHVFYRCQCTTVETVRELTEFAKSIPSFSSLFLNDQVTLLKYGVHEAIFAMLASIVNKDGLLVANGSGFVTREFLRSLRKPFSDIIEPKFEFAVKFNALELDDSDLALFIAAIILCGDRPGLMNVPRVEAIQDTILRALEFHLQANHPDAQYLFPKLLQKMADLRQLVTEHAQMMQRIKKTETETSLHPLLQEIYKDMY
Sequence of Voltage-gated inwardly rectifying potassium channel KCNH2 (Homo sapiens) (Q12809 whole entry, looked up): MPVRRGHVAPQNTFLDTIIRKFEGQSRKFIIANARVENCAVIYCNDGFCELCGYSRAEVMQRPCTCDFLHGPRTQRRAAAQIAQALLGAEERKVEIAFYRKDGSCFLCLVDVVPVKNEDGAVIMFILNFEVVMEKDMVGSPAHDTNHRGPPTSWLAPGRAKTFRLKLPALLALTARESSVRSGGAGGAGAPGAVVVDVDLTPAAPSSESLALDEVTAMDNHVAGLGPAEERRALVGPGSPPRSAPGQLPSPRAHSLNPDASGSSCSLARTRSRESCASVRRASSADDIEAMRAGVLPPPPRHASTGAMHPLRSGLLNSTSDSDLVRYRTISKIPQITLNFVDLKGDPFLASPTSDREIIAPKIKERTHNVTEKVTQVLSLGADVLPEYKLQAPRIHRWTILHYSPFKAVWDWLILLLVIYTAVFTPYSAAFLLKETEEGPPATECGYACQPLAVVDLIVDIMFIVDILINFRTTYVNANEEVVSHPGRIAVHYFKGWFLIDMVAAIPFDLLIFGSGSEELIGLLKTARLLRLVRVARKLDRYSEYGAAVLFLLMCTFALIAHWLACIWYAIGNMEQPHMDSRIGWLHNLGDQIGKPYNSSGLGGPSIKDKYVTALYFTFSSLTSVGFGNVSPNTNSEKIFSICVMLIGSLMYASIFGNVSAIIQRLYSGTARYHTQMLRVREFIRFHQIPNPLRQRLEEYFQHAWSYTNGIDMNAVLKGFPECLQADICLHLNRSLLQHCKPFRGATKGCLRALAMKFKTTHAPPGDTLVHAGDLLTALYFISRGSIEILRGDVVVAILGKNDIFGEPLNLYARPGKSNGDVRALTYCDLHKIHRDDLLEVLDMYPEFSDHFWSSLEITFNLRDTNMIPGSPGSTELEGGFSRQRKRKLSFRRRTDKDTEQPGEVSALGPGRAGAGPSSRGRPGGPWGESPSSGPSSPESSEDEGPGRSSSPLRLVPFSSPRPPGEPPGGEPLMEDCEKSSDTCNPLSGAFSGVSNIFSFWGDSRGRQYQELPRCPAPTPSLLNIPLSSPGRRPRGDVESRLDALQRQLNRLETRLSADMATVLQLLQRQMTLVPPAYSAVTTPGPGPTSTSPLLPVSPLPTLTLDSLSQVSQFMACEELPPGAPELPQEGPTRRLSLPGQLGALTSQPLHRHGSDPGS
Sequence of Vitamin D3 receptor (Homo sapiens) (P11473 whole entry, looked up): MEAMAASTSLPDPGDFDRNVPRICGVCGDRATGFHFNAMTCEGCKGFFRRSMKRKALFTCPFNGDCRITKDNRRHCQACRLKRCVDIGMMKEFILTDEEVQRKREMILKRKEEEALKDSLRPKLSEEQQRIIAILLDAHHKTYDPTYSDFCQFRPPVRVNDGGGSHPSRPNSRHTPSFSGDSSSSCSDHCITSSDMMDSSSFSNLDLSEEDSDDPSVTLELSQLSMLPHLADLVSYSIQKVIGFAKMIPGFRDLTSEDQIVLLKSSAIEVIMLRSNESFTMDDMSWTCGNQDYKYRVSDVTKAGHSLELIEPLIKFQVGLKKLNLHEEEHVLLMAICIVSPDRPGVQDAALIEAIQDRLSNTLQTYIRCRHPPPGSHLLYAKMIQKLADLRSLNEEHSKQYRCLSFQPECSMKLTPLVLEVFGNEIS
Sequence of Nuclear receptor ROR-gamma (Homo sapiens) (P51449 whole entry, looked up): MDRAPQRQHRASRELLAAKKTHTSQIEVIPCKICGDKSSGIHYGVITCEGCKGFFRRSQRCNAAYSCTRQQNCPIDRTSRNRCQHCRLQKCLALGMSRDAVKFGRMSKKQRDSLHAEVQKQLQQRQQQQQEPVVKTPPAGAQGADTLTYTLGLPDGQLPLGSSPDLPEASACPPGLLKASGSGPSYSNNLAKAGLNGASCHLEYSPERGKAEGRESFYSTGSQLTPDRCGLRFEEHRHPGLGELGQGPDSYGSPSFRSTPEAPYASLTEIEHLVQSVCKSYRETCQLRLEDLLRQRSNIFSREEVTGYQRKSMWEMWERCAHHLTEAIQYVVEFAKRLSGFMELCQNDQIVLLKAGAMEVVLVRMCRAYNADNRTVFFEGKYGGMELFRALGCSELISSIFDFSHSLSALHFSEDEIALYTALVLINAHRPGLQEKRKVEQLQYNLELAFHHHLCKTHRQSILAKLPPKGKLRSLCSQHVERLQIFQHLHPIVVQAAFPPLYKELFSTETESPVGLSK

Regarding `Oc1ccc(Cl)c(Cl)c1Cl`, the Potency in [1] was above 92 µM; in [17], 42.2 µM (active). In addition, the Potency result in [2], in assay [3], in [6], in [8], in [9] and in [10] was “inactive” in each case. In addition, the Potency result in assay [11] and in [15] was “inactive” throughout. Also, the compound was classed as inactive in assay [4], in [5], in [12], in [13] and in assay [14]. Also, the caspase-3 activation in [7] was 1.72%. Besides, the activation in assay [16] is -0.769%.

For the compound `Nc1cc(Cl)ccc1O`, the Potency in assay [1] was above 92 µM; in [17], 29.8 µM (active). In assay [2], the viability change, negative = cytotoxic was -87.6% (active). Also, the Potency entry in [3], in [8], in assay [9], in assay [11], in [15] and in assay [19] was “inactive” each time. For the same compound, the outcome in assay [18], in [5], in assay [12] and in assay [14] was inactive. Moreover, the caspase-3 activation in assay [7] was 4.86%. Moreover, the activation in [16] was -1.47%. Besides, the max response in [20] was -22.1%.

Take `Clc1ccc(C(c2ccccc2Cl)C(Cl)(Cl)Cl)cc1` (configuration not stated): the Potency in assay [1] was above 92 µM. Moreover, the Potency entry in assay [3], in assay [6], in assay [8] and in [10] was “inactive” in each case. For the same compound, the compound was called inactive in [4], in assay [5], in assay [12], in [13] and in assay [14]. Also, the activation in assay [16] is 0.576% and 10.5%. The max response in assay [20] is -11.9% and 2.81%.

For `CC(C)(C)OOC(=O)c1ccccc1`, the compound was called inactive in [18], in assay [4], in assay [5], in assay [12], in assay [13] and in assay [14]. Further, the Potency entry in assay [6], in [8], in [9], in assay [10], in assay [11] and in assay [15] was “inactive” throughout. Also, the Potency result in assay [17] and in assay [19] was “inactive” in each case. Besides, in assay [7], the caspase-3 activation is -1.73%. For the same compound, in [16], the activation is -3.4% and 2.14%. Further, the max response in assay [20] is 3.96% and -1.99%.
